The values below come from PMC4552634, “A New Set of Chemical Starting Points with Plasmodium falciparum Transmission-Blocking Potential for Antimalarial Drug Discovery” (PLoS ONE, 2015).

For the experiment, the system named is P. falciparum stage V gametocytes. Also on record: BacTiter-Glo ATP luminescence viability of purified stage V gametocytes in 384-well plates, per cent inhibition versus DMSO. The conditions noted are these: 48 h, 5 µM, inhibitor.

Where two headings read alike, the source gives them in different places. Out of some 13,000 compounds screened, about 3,200 (25%) showed an effect of 50% or more. Some of the results follow.

By % Inhibition is commonly meant the change of the read-out against control, counted positive when it falls. Regarding `Cc1ccc(N2C(N)=NC(N)=NC2(C)C)cc1Cl` [TCMDC-137708], the “% Inhibition” value turned out to be -11.46%.

In the case of `O=C(CCCCCNC(=O)c1ccc(O)c(-c2ccc(Cl)c(Cl)c2)c1)NCc1cccc(C(F)(F)F)c1` [TCMDC-140831], the “% Inhibition” value is listed as 18.4%.

`CC(=O)c1ccc2nc[nH]c(=O)c2c1` [TCMDC-138172]: the “% Inhibition” value stood at 115.1%.

On to `Cc1ccn2cc(-c3ccc(NC(=O)c4ccc(Br)o4)cc3)nc2c1` [TCMDC-124517], for which the “% Inhibition” value is given as 106.8%.

On to `Cc1ccc(Cn2cnc3cc(C(=O)Nc4ccc(-c5cccc(CN(C)C)c5)cc4)ccc3c2=O)o1` [TCMDC-132366], for which the “% Inhibition” value came out at 91.1%.

For `Oc1ccc(CCNCCCCCNCCCc2ccc(Cl)cc2)cc1O` [TCMDC-131279], the “% Inhibition” value is 112.4%.

For the compound `CCCCN1CCN(CC(O)CNC(=O)Nc2ccc(Cl)cc2)CC1` (centres unmarked) [TCMDC-134646], the “% Inhibition” value is 4.082%.

Consider `COc1cc(Nc2nc(N)n(C(=O)c3ccc4c(c3)OCO4)n2)cc(OC)c1OC` [TCMDC-136737], for which the “% Inhibition” value is -65.07%.

`Cc1cccc2[nH]c(-c3cccc(-c4ccc(NC(=O)c5cccc(C(N)=O)c5)cc4)c3)nc12` [TCMDC-132201]: the “% Inhibition” value is 3.68%.

In the case of `CCOc1ccc(NC(=O)c2cn3nc(-c4ccc(OCC)cc4)cc3nc2C2CCNCC2)cc1` [TCMDC-125277], the “% Inhibition” value came out at 105.9%.

On to `O=C(NC1CCC(CN2CCC(c3c[nH]c4ccccc34)CC2)CC1)c1cnn(-c2ccccc2)c1-c1ccccc1Cl` (stereo not drawn) [TCMDC-140375], for which the “% Inhibition” value turned out to be 25.23%.

`CSc1cccc(NC(=O)c2cc3ccccc3oc2=O)c1` [TCMDC-123616]: the “% Inhibition” value is 19.07%.

Regarding `Cc1cc(N(C)C)nc(Nc2ccc(NC(=O)c3ccccc3F)cc2)n1` [TCMDC-124725], the “% Inhibition” value is 4.015%.

Take `CN(C)CCCN1CCN(Cc2ccc(-c3ccc(-c4nc5ccccc5[nH]4)s3)cc2)CC1` [TCMDC-136769]: the “% Inhibition” value stood at 73.2%.

With `CCn1c(-c2nonc2N)nc2cnc(Oc3cccc(NC(=O)c4ccc(OCCN5CCCCC5)cc4)c3)cc21` [TCMDC-135778], the “% Inhibition” value was -14.59%.

In the case of `CC(=O)Nc1ccc(C#Cc2ccc(-c3c(C)[nH]c(C)c(Cl)c3=O)cc2)cc1` [TCMDC-135653], the “% Inhibition” value is listed as 34.03%.

Take `CCCOc1ccc(C=C(CC(=O)O)c2nc3ccccc3s2)cc1OCC` [TCMDC-125020]: the “% Inhibition” value was 4.95%.

As for `COc1ccc(OC)c(-c2cccc(-c3cccc(NC(=O)c4ccc([N+](=O)[O-])o4)c3)n2)c1` [TCMDC-124799], the “% Inhibition” value was 113.4%.

For the compound `O=C(C=Cc1ccccc1C(F)(F)F)NC1CCC(CN2CCC(c3c[nH]c4ccccc34)CC2)CC1` (centres unmarked) [TCMDC-139915], the “% Inhibition” value (% Inhibition) is 18.99%.

For the compound `CCCN1CCN(CC(O)CNC(=O)Nc2ccc(Br)cc2)CC1` (centres unmarked) [TCMDC-134638], the “% Inhibition” value was 9.49%.

As to `Cc1ccc(C)c2sc(N3CCN(C(=O)c4ccc([N+](=O)[O-])o4)CC3)nc12` [TCMDC-124315], the “% Inhibition” value is 103%.

`CN1CCN(Cc2cccc(Nc3nccc(Nc4ccc(Oc5ccccc5)cc4)n3)c2)CC1` [TCMDC-138614]: the “% Inhibition” value is -13.87%.

For `CCOC(=O)[C@H](Cc1cccc2ccccc12)NC(=O)[C@H](CCC(=O)OC(C)(C)C)NC(=O)c1ccc(N(C)Cc2cnc3nc(N)nc(N)c3n2)cc1` [TCMDC-137288], the “% Inhibition” value was 41.06%.

With `CC(=O)Nc1cccc(C(=O)Nc2cccc(-c3ccc(-c4nc5cccc(C)c5[nH]4)s3)c2)c1` [TCMDC-132144], the “% Inhibition” value is 10.52%.

On to `O=C(Nc1ccc(Cl)cc1)Nc1cccc(-c2cccc(-c3nc4ccc(F)cc4[nH]3)c2)c1` [TCMDC-133185], for which the “% Inhibition” value is given as -67.78%.

On to `O=C(/C=C/c1ccc(Cl)c(Cl)c1)NCC1CCC(N2CCC(c3c[nH]c4ccccc34)CC2)CC1` (stereo not drawn) [TCMDC-139676], for which the “% Inhibition” value is 103.8%.

With `Nc1ncc(-c2ccc3[nH]ccc3c2)c2ccc(-c3ccncc3)cc12` [TCMDC-133396], the “% Inhibition” value is 22.16%.

For the compound `COc1ccc(NC(=O)[C@H](CC(C)C)Nc2ccnc(Nc3ccccc3)n2)cc1` [TCMDC-134750], the “% Inhibition” value worked out at -9.476%.

Regarding `Cc1cc2nc(-c3cccc(C(=O)NC4CCN(Cc5ccccc5)CC4)c3)[nH]c2cc1C` [TCMDC-140424], the “% Inhibition” value worked out at 75.94%.

With `COc1ccc2ncc(F)c([C@@H](O)CN3CCC(NCc4cc5c(cn4)OCCO5)CC3)c2c1` [TCMDC-135379], the “% Inhibition” value stood at 9.097%.

As to `c1ccc(COc2ccccc2COc2ccccc2-c2ccc3cccnc3n2)cc1` [TCMDC-136713], the “% Inhibition” value is on record as 16.91%.

Consider `Cc1cc(C(=O)NCc2ccc(-c3c(C)noc3C)cc2)n(-c2ccc(Cl)cc2)n1` [TCMDC-133781], for which the “% Inhibition” value is listed as 35.85%.

Take `O=C(/C=C/c1ccc(Cl)c(Cl)c1)N1CCC(CN2CCC(c3c[nH]c4ccc(NS(=O)(=O)c5cccs5)cc34)CC2)CC1` [TCMDC-139955]: the “% Inhibition” value stood at 57.44%.

With `Nc1nc(N)c2c(ccc3c2cnn3S(=O)(=O)N2CCCC2)n1` [TCMDC-137852], the “% Inhibition” value was found to be -71.91%.

Turning to `CNC(=O)c1ccccc1Nc1nc(Nc2cccnc2)ncc1C` [TCMDC-134211], the “% Inhibition” value was 33.23%.

With `O=C(/C=C/c1ccccc1O)NC1CCC(CN2CCC(c3c[nH]c4ccccc34)CC2)CC1` (centres unmarked) [TCMDC-139705], the “% Inhibition” value (% Inhibition) is given as 20.65%.

On to `O=C(C=Cc1cccc(Cl)c1Cl)NC1CCC(CN2CCC(c3c[nH]c4ccccc34)CC2)CC1` (centres unmarked) [TCMDC-139920], for which, where the note is “% Inhibition”, the “% Inhibition” value is on record as -3.877%.

Take `COC(=O)c1cc(NC(=O)Nc2ccc(Cn3ncc(N4CCCNCC4)c(Cl)c3=O)cc2)cc(C(=O)OC)c1` [TCMDC-133324]: the “% Inhibition” value is recorded as 3.06%.

Take `O=C(Nc1cccc(-c2ccc(-c3nc4ccccc4[nH]3)cc2)c1)Nc1ccc(F)c(F)c1F` [TCMDC-133230]: the “% Inhibition” value is recorded as -14.97%.

For `COc1ccc(-c2csc3nc(C)nc(Cl)c23)cc1OC` [TCMDC-125523], the “% Inhibition” value is reported as -37.7%.

Take `O=C(/C=C/c1ccccc1O)NC1CCC(CN2CCC(c3c[nH]c4ccccc34)CC2)CC1` (centres unmarked) [TCMDC-139720]: the “% Inhibition” value (% Inhibition) is 84.95%.

As for `CCC(=O)N[C@@H]1CN[C@@H](C#Cc2cc3c(Nc4ccc(OCc5cccc(F)c5)c(Cl)c4)ncnc3s2)C1` [TCMDC-135410], the “% Inhibition” value was -39.51%.

On to `Nc1nc(N)c2c(ccc3c2ccn3Cc2ccc3c(c2)OCO3)n1` [TCMDC-137808], for which the “% Inhibition” value came out at 102.2%.

For the compound `NC[C@H](CC1CCCCC1)NC(=O)c1ccc(-c2ccnc3[nH]ccc23)s1` [TCMDC-134150], the “% Inhibition” value is reported as 38.45%.

For the compound `O=C(/C=C/c1ccc(Cl)cc1)NCCCCCN1CCN(C(=O)C=Cc2ccc(Cl)c(Cl)c2)CC1` [TCMDC-135914], the “% Inhibition” value is 71.52%.

As for `Fc1ccc2ncc(Cl)c(CCN3CCC(NCc4cc5c(cn4)OCCO5)CC3)c2c1` [TCMDC-133446], the “% Inhibition” value is 74.26%.

In the case of `Cc1ccc(Cc2c(C)nc3nc(N)nc(N)c3c2C)cc1` [TCMDC-137657], the “% Inhibition” value is -7.172%.

Consider `CN1CCN(c2cc(-c3cccc(C(F)(F)F)c3)nc(-c3ccncc3)n2)CC1` [TCMDC-125413], for which the “% Inhibition” value is reported as 29.7%.

Consider `CC1CCc2sc(-c3nnc(SC(C)C(=O)NC4CC4)o3)cc2C1` (centres unmarked) [TCMDC-124866], for which the “% Inhibition” value came out at 6.4%.

Turning to `CN(C)CCN(C)Cc1cccc(-c2cccc(NC(=O)c3cccc(C#N)c3)c2)c1` [TCMDC-133360], the “% Inhibition” value is 6.032%.

For `O=C(NCc1ccc(Cl)c(Cl)c1)c1ccc(-c2nc3ccc(Cl)cc3[nH]2)cc1` [TCMDC-140441], the “% Inhibition” value was found to be 19.73%.

On to `O=C(C=Cc1ccccc1C(F)(F)F)NC1CCC(CN2CCC(c3c[nH]c4ccccc34)CC2)CC1` (centres unmarked) [TCMDC-139903], for which the “% Inhibition” value (% Inhibition) is 54.81%.

Consider `O=C(C=Cc1ccccc1Br)NC1CCC(CN2CCC(c3c[nH]c4ccccc34)CC2)CC1` (centres unmarked) [TCMDC-139917], for which, for the setting “% Inhibition”, the “% Inhibition” value was found to be 13.62%.

Regarding `O=C(/C=C/c1ccccc1Cl)NC1CCC(CN2CCC(c3c[nH]c4ccccc34)CC2)CC1` (centres unmarked) [TCMDC-139714], under “% Inhibition”, the “% Inhibition” value is on record as 34.23%.

Consider `O=C(C=Cc1ccccc1Br)NC1CCC(CN2CCC(c3c[nH]c4ccccc34)CC2)CC1` (centres unmarked) [TCMDC-139905], for which the “% Inhibition” value (% Inhibition) came to 19.58%.

On to `COc1ccc2ccccc2c1CNCC1CCN(CC2CCCCC2)CC1` [TCMDC-141412], for which the “% Inhibition” value is given as -44.03%.

Take `COc1cc2nc(NCC3CCCO3)n3nc(-c4ccccc4)nc3c2cc1OC` (stereo not drawn) [TCMDC-125295]: the “% Inhibition” value is given as -4.624%.

For `CC(C)CNCc1ccc(-c2ccc(CNC3CCN(Cc4ccccc4)CC3)cc2)cc1` [TCMDC-140488], the “% Inhibition” value came out at 73.02%.

As for `Cc1ccccc1C1CCN(c2ccc(C(=O)NC3CC3)cn2)CC1` [TCMDC-134592], the “% Inhibition” value stood at 24.07%.

For `N=C(N)NCCCN(Cc1ccccc1)c1ccc(Cl)cc1` [TCMDC-131839], the “% Inhibition” value is on record as 47.9%.

In the case of `CCCNC(=O)CN1CN(c2ccccc2)C2(CCN(C(=O)c3ccc(C(C)(C)C)cc3)CC2)C1=O` [TCMDC-125173], the “% Inhibition” value is listed as -65.45%.

Turning to `O=C(/C=C/c1ccccc1Cl)NC1CCC(CN2CCC(c3c[nH]c4ccccc34)CC2)CC1` (centres unmarked) [TCMDC-139699], the “% Inhibition” value (% Inhibition) came out at 83.67%.

`COc1ccc(Nc2nccc(N3CCC(NC(=O)Nc4cccc(OC)c4)C3)n2)cc1` (centres unmarked) [TCMDC-133616]: the “% Inhibition” value is reported as -47.96%.

For the compound `CC(C)CC(=O)N1CCNC[C@@H]1C(=O)NC1CC1` [TCMDC-141241], the “% Inhibition” value was 28.73%.

Take `COc1cc(NC(=O)N2CCOC(CCN3CCC(c4ccccc4)CC3)(c3ccc(Cl)c(Cl)c3)C2)cc(OC)c1OC` (centres unmarked) [TCMDC-135349]: the “% Inhibition” value is -27.1%.

`CCN(CC)CCNC(=O)c1ccc(NC(=O)c2oc3c(Cl)cccc3c2C)cc1` [TCMDC-125463]: the “% Inhibition” value turned out to be 22.65%.

Turning to `Cc1sc(NC(=O)Cc2cccc(C(F)(F)F)c2)nc1-c1cccc(Cl)c1` [TCMDC-125144], the “% Inhibition” value turned out to be 54.43%.

`O=C(/C=C/c1ccc(Cl)c(Cl)c1)NCCCCCN1CCCN(C(=O)Nc2ccc(OC(F)F)cc2)CC1` [TCMDC-135756]: the “% Inhibition” value came out at -55.78%.
